Results published in PubChem BioAssay (EPA / NIEHS).
Several values for one entry are separate records, joined by “and”; a condition that tells them apart may be missing. Equal entries are not always repeated. Inconclusive results are not listed. Activity calls are given as the source filed them. Rule for the calls, unless noted: active = hit-call score of the fitted dose curve at least 0.9, where 1 is the maximum; inactive = score below 0.9.

Key:
[1] = ACEA_ER_80hr: ACEA Biosciences xCELLigence Real-Time Cell Analysis on Estrogen Receptor Agonism for Proliferation (AID 2282667; active = hit-call score of the fitted dose curve at least 0.9, where 1 is the maximum); conditions: T47D proliferation, impedance (xCELLigence), 80 h
In short: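 Real-time electrical impedance tracked growth of the human breast line T47D, with the 80 h post-dosing value used. Dosing spanned eight 1:4 steps down from a 100 uM final top concentration, run in duplicate.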

[2] = APR_HepG2_CellCycleArrest_24hr: Apredica 24-hour HepG2 Assay for Cell Cycle Arrest (AID 2282905); conditions: imaging, actives raise or lower the signal;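 note: cell cycle arrest scored as ratio of 2N to 4N nuclear DNA content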
In short: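 HepG2 cells were exposed to compounds at 0.39–200 uM (ten concentrations, duplicate) in 0.5% v/v DMSO for 24 hr. After formaldehyde fixation and Triton permeabilization, Hoechst 33342-stained nuclei were imaged at 20x; DNA content was quantified, with bidirectional fitting against DMSO.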

[3] = APR_HepG2_NuclearSize_24hr: Apredica 24-hour HepG2 Assay for Nuclear Size (AID 2282907); conditions: high-content imaging, actives raise or lower the signal
In short: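 HepG2 human liver cells were exposed for 24 hr to compounds at 0.39–200 uM (ten concentrations, duplicate) in 0.5% v/v DMSO. They were then formaldehyde-fixed, Triton-permeabilized and Hoechst 33342-stained, and nuclear diameter was imaged at 20x. Bidirectional fits were made against DMSO.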

[4] = APR_HepG2_CellLoss_24hr: Apredica 24-hour HepG2 Assay for Cell Loss (AID 2282908); conditions: high-content imaging;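 for AC50: fit in both directions so a hit may be cell loss or gain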
In short: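 Compounds were tested at 0.39–200 uM in duplicate with 0.5% v/v DMSO final. Cells were then fixed in 3.7% formaldehyde, Hoechst 33342 nuclei were imaged at 20x by HCS, and cell number was fitted bidirectionally against DMSO.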

[5] = APR_HepG2_MicrotubuleCSK_24hr: Apredica 24-hour HepG2 Assay for Microtubule CSK Stabilty (AID 2282909); conditions: HepG2 microtubule cytoskeleton imaging, actives raise or lower the signal
In short: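 HepG2 cells exposed 24 h to compounds at 0.39–200 uM (duplicate, 0.5% v/v DMSO final), then fixed, permeabilized and immunostained for alpha-tubulin with Hoechst 33342. Cytoskeleton imaged at 20x; bidirectional fit versus DMSO baseline.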

[6] = APR_HepG2_MitoticArrest_24hr: Apredica 24-hour HepG2 Assay for Mitotic Arrest (AID 2282910); conditions: high-content imaging, actives raise or lower the signal
In short: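 HepG2 cells, 24 h exposure at 0.39-200 uM (10 concentrations, duplicate, 0.5% DMSO). Fixed, stained for phospho-histone H3 with Hoechst; imaged by high-content microscopy, bidirectional fit versus DMSO.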

[7] = APR_HepG2_MitoMembPot_24hr: Apredica 24-hour HepG2 Assay for Mitochondrial Membrane Potential (AID 2282911); conditions: imaging, actives raise or lower the signal
In short: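 Cells are dosed for 24 hr across 0.39 to 200 uM with solvent held at 0.5% DMSO. They are then stained with 250 nM MitoTracker Red CMXRos for 30 min, fixed in 3.7% formaldehyde and imaged.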

[8] = APR_HepG2_MitoMass_24hr: Apredica 24-hour HepG2 Assay for Mitochondrial Mass (AID 2282912); conditions: high-content imaging, actives raise or lower the signal
In short: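 Human HepG2 liver cells were exposed for 24 hr to compounds at 0.39–200 uM (duplicates, 0.5% v/v DMSO final). They were stained live with 250 nM MitoTracker Red CMXRos for 30 min, fixed in 3.7% formaldehyde, and imaged by HCS fluorescence; signals were fitted bidirectionally against DMSO.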

[9] = APR_HepG2_CellCycleArrest_72hr: Apredica 72-hour HepG2 Assay for Cell Cycle Arrest (AID 2282914); conditions: high-content imaging, actives raise or lower the signal
In short: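 Read-out is Hoechst-stained nuclear DNA content measured by automated fluorescence imaging (20x, six images per well), fitted in both directions relative to DMSO. Human HepG2 liver cells received 0.39–200 uM compound for 72 hr at 0.5% v/v DMSO.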

[10] = APR_HepG2_p53Act_24hr: Apredica 24-hour HepG2 Assay for p53 Activation (AID 2282913); conditions: high-content imaging, actives raise or lower the signal;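 note: p53 protein immunofluorescence averaged per cell in HepG2 with Hoechst nuclei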
In short: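 Human HepG2 liver cells; 24 hr cpd treatment, 0.39–200 uM, 0.5% DMSO final. Fixed in 3.7% formaldehyde, permeabilized with 0.5% Triton X-100, stained with anti-p53/Cy5 plus Hoechst 33342. Six images per well at 20x; gain or loss vs DMSO.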

Measured: AC50

CCN(CC)CCNc1ccc(CNC=O)c2sc3ccc(OC)cc3c(=O)c12
active: [2] 5.68 µM | [4] 60.2 µM | [6] 7.05 µM | [8] 32.6 µM | [9] 6.28 µM
inactive: [1] | [3] | [5] | [7]

CCCOC(=O)c1ccc(O)cc1
active: [1] 2.7 µM
inactive: all other assays above

CCCCCCCCCCCCCC[N+](C)(C)C
active: [1] 128 nM and 101 nM

COCC(C)O (stereo not given)
active: [7] 0.0477 µM
inactive: all other assays above

O=C(O)c1ccccc1C(c1ccc(O)cc1)c1ccc(O)cc1
active: [9] 100 µM
not listed: [10]
inactive: all other assays above

OC1CCC(C2CCCCC2)CC1 (stereo not given)
inactive: all assays above

CC(C)CCCCCCOC(=O)CCCCC(=O)OCCCCCCC(C)C
inactive: all assays above

C#C[C@]1(O)CC[C@H]2[C@@H]3CCC4=CC(=O)CC[C@@H]4[C@H]3CC[C@@]21C
active: [1] 3.95 nM and 5.39 nM and 91.8 nM
not listed: [10]
inactive: all other assays above

Nc1cccc2c(N)cccc12
active: [4] 51.8 µM | [6] 70.1 µM
not listed: [10]
inactive: all other assays above

Oc1cc2ccccc2c2ccccc12
inactive: [1] | [3] | [9]
active: [2] 37.1 µM | [4] 13.1 µM | [5] 55 µM | [6] 7.13 µM | [7] 43.1 µM | [8] 97.7 µM | [10] 3.2 µM

COCC(C)OCC(C)O (stereo not given)
inactive: all assays above

CCc1nn(C2CCCCC2)c2cc(C3(C#N)CCC(C(=O)O)CC3)ccc12 (stereo not given)
not listed: [10]
inactive: all other assays above

CCCCC(CC)COC(=O)CCCCC(=O)OCc1ccccc1 (stereo not given)
inactive: all assays above

CCOC(=O)CC(O)(CC(=O)OCC)C(=O)OCC
active: [1] 0.75 µM
not listed: [10]
inactive: all other assays above

O=C(O)Cc1cc(I)c(Oc2cc(I)c(O)c(I)c2)c(I)c1
active: [2] 109 µM | [9] 72.5 µM
not listed: [10]
inactive: all other assays above

NCC(F)(F)C(F)(F)C(F)(F)C(F)(F)C(F)(F)C(F)(F)C(F)(F)F
inactive: [1]

CC(O)C(=O)O (stereo not given)
inactive: [1]

CCCCC(CC)COC(=O)CCCCC(=O)OCC(CC)CCCC (stereo not given)
not listed: [10]
inactive: all other assays above
